According to PubChem BioAssay AID1159580 (chemical genetic matrix, 2015):
The whole screen tested about 5,500 compounds, of which about 2,000 (36%) were called active. About 18% were inconclusive and are not listed. Rule as the data show it: active = normalized growth mostly below about 0.91 (no sharp cut-off); inconclusive = no clear call, values can overlap the other calls; inactive = mostly above about 0.92. Some of the results follow.

Test: chemical genetic growth profiling, strain panel (AID 1159580);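 also: tested at 20 µM; growth read once vehicle control cultures reached saturation at 30 °C; 1 = growth at the plate median or of vehicle wells; lower values mean less growth of the strain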
Conditions: growth OD
[1] = S. cerevisiae deletion strains, locus YGR078C, strain PAC10, hits give low values
[2] = S. cerevisiae deletion strains, locus YMR263W, strain SAP30, hits give low values
[3] = S. cerevisiae deletion strains, locus YMR307W, strain GAS1, hits give low values
[4] = S. cerevisiae deletion strains, locus YNL322C, strain KRE1, hits give low values
[5] = S. cerevisiae deletion strains, locus YPL241C, strain CIN2, hits give low values
[6] = S. cerevisiae deletion strains, locus YDL101C, strain DUN1, hits give low values
[7] = S. cerevisiae deletion strains, locus YHR030C, strain SLT2, hits give low values
[8] = S. cerevisiae deletion strains, locus YAR019C, strain CDC15, hits give low values
[9] = S. cerevisiae deletion strains, locus YBL105C, strain PKC1, hits give low values
[10] = S. cerevisiae deletion strains, locus YBR135W, strain CKS1, hits give low values
[11] = S. cerevisiae deletion strains, locus YBR136W, strain MEC1, hits give low values
[12] = S. cerevisiae deletion strains, locus YBR160W, strain CDC28, hits give low values
[13] = S. cerevisiae deletion strains, locus YDL017W, strain CDC7, hits give low values
[14] = S. cerevisiae deletion strains, locus YDL028C, strain MPS1, hits give low values
[15] = S. cerevisiae deletion strains, locus YDL108W, strain KIN28, hits give low values
[16] = S. cerevisiae deletion strains, locus YDL132W, strain cdc53, hits give low values
[17] = S. cerevisiae deletion strains, locus YDL214C, strain PRR2, hits give low values
[18] = S. cerevisiae deletion strains, locus YDR052C, strain DBF4, hits give low values
[19] = S. cerevisiae deletion strains, locus YDR054C, strain cdc34, hits give low values
[20] = S. cerevisiae deletion strains, locus YDR226W, strain ADK1, hits give low values
[21] = S. cerevisiae deletion strains, locus YDR477W, strain SNF1, hits give low values
[22] = S. cerevisiae deletion strains, locus YER123W, strain YCK3, hits give low values
[23] = S. cerevisiae deletion strains, locus YER133W, strain GLC7, hits give low values
[24] = S. cerevisiae deletion strains, locus YFL009W, strain cdc4, hits give low values
[25] = S. cerevisiae deletion strains, locus YFL029C, strain CAK1, hits give low values
[26] = S. cerevisiae deletion strains, locus YFR003C, strain YPI1, hits give low values
[27] = S. cerevisiae deletion strains, locus YFR019W, strain FAB1, hits give low values
[28] = S. cerevisiae deletion strains, locus YFR028C, strain CDC14, hits give low values
[29] = S. cerevisiae deletion strains, locus YGR040W, strain KSS1, hits give low values
[30] = S. cerevisiae deletion strains, locus YGR052W, strain FMP48, hits give low values
[31] = S. cerevisiae deletion strains, locus YGR092W, strain DBF2, hits give low values
[32] = S. cerevisiae deletion strains, locus YHR079C, strain IRE1, hits give low values
[33] = S. cerevisiae deletion strains, locus YHR082C, strain KSP1, hits give low values
[34] = S. cerevisiae deletion strains, locus YHR205W, strain SCH9, hits give low values
[35] = S. cerevisiae deletion strains, locus YIL147C, strain SLN1, hits give low values
[36] = S. cerevisiae deletion strains, locus YJL095W, strain BCK1, hits give low values
[37] = S. cerevisiae deletion strains, locus YJL128C, strain PBS2, hits give low values
[38] = S. cerevisiae deletion strains, locus YJL157C, strain FAR1, hits give low values
[39] = S. cerevisiae deletion strains, locus YJR016C, strain ILV3, hits give low values
[40] = S. cerevisiae deletion strains, locus YJR066W, strain TOR1 (second series), hits give low values
[41] = S. cerevisiae deletion strains, locus YJR066W, strain TOR1, hits give low values
[42] = S. cerevisiae deletion strains, locus YKL048C, strain ELM1, hits give low values
[43] = S. cerevisiae deletion strains, locus YKL067W, strain YNK1, hits give low values
[44] = S. cerevisiae deletion strains, locus YKL101W, strain HSL1, hits give low values
[45] = S. cerevisiae deletion strains, locus YKL193C, strain SDS22, hits give low values
[46] = S. cerevisiae deletion strains, locus YKL203C, strain TOR2, hits give low values
[47] = S. cerevisiae deletion strains, locus YLR113W, strain HOG1, hits give low values
[48] = S. cerevisiae deletion strains, locus YLR133W, strain CKI1, hits give low values
[49] = S. cerevisiae deletion strains, locus YLR403W, strain SFP1, hits give low values
[50] = S. cerevisiae deletion strains, locus YML070W, strain DAK1, hits give low values
[51] = S. cerevisiae deletion strains, locus YMR001C, strain CDC5, hits give low values
[52] = S. cerevisiae deletion strains, locus YMR205C, strain PFK2 (second series), hits give low values
[53] = S. cerevisiae deletion strains, locus YMR277W, strain FCP1, hits give low values
[54] = S. cerevisiae deletion strains, locus YNL006W, strain LST8, hits give low values
[55] = S. cerevisiae deletion strains, locus YNL020C, strain ARK1, hits give low values
[56] = S. cerevisiae deletion strains, locus YNL161W, strain CBK1, hits give low values
[57] = S. cerevisiae deletion strains, locus YNL183C, strain NPR1, hits give low values
[58] = S. cerevisiae deletion strains, locus YNL207W, strain RIO2, hits give low values
[59] = S. cerevisiae deletion strains, locus YNL222W, strain SSU72, hits give low values
[60] = S. cerevisiae deletion strains, locus YNL307C, strain MCK1 (second series), hits give low values
[61] = S. cerevisiae deletion strains, locus YOL078W, strain AVO1, hits give low values
[62] = S. cerevisiae deletion strains, locus YOL136C, strain PFK27, hits give low values
[63] = S. cerevisiae deletion strains, locus YOR061W, strain CKA2, hits give low values
[64] = S. cerevisiae deletion strains, locus YOR119C, strain RIO1, hits give low values
[65] = S. cerevisiae deletion strains, locus YOR231W, strain MKK1, hits give low values
[66] = S. cerevisiae deletion strains, locus YOR329C, strain SCD5, hits give low values
[67] = S. cerevisiae deletion strains, locus YPL031C, strain PHO85, hits give low values
[68] = S. cerevisiae deletion strains, locus YPL153C, strain RAD53, hits give low values
[69] = S. cerevisiae deletion strains, locus YPL204W, strain HRR25, hits give low values
[70] = S. cerevisiae deletion strains, locus YPL209C, strain IPL1, hits give low values
[71] = S. cerevisiae deletion strains, locus YPL256C, strain CLN2, hits give low values
[72] = S. cerevisiae deletion strains, locus YPR025C, strain CCL1, hits give low values
[73] = S. cerevisiae deletion strains, locus YPR106W, strain ISR1, hits give low values
[74] = S. cerevisiae deletion strains, locus YPR111W, strain DBF20, hits give low values
[75] = S. cerevisiae deletion strains, strain NNK1, hits give low values
[76] = S. cerevisiae deletion strains, strain TSCII, hits give low values

Measured: normalized growth

CCCc1c(-c2ccc(O)cc2)nn(-c2ccc(O)cc2)c1-c1ccc(O)cc1
inactive: S. cerevisiae deletion strains, locus YAL040C, strain CLN3, hits give low values 0.985 | S. cerevisiae deletion strains, locus YCL061C, strain MRC1 (second series), hits give low values 0.999 | S. cerevisiae deletion strains, locus YDR363W, strain ESC2, hits give low values 0.994 | S. cerevisiae deletion strains, locus YER002W, strain NOP16, hits give low values 1 | [1] 1 | [2] 0.995 | [3] 1.01 | S. cerevisiae deletion strains, locus YNL175C, strain NOP13, hits give low values 1.02 | S. cerevisiae deletion strains, locus YNL197C, strain WHI3, hits give low values 1.01 | S. cerevisiae deletion strains, locus YNL224C, strain SQS1, hits give low values 1 | [4] 0.988 | S. cerevisiae deletion strains, locus YOR083W, strain WHI5 (second series), hits give low values 0.948 | [5] 0.991

O=C1CCc2cccc3cccc1c23
inactive: S. cerevisiae deletion strains, locus YAL013W, strain DEP1, hits give low values 0.963 | S. cerevisiae deletion strains, locus YBR229C, strain ROT2, hits give low values 0.984 | [6] 0.932 | S. cerevisiae deletion strains, locus YDR150W, strain NUM1, hits give low values 0.966 | S. cerevisiae deletion strains, locus YEL061C, strain CIN8, hits give low values 0.954 | [1] 0.962 | [7] 0.769 | S. cerevisiae deletion strains, locus YHR087W, strain rtc3, hits give low values 1.01 | S. cerevisiae deletion strains, locus YJL187C, strain SWE1, hits give low values 0.981 | S. cerevisiae deletion strains, locus YJR043C, strain POL32, hits give low values 0.988 | S. cerevisiae deletion strains, locus YJR075W, strain HOC1, hits give low values 0.997 | S. cerevisiae deletion strains, locus YLR058C, strain SHM2 (second series), hits give low values 0.982 | S. cerevisiae deletion strains, locus YML094W, strain GIM5, hits give low values 0.921 | S. cerevisiae deletion strains, locus YMR219W, strain ESC1, hits give low values 0.988 | [2] 0.969 | [3] 1.03 | S. cerevisiae deletion strains, locus YNL153C, strain GIM3, hits give low values 0.934 | S. cerevisiae deletion strains, locus YNL298W, strain CLA4 (second series), hits give low values 0.906 | [4] 0.957 | S. cerevisiae deletion strains, locus YNR030W, strain Alg12, hits give low values 0.927 | S. cerevisiae deletion strains, locus YPL055C, strain LGE1, hits give low values 1 | [5] 0.933 | S. cerevisiae deletion strains, locus YPR135W, strain CTF4, hits give low values 0.713 | S. cerevisiae strains, strain wild type, hits give low values 0.949
active: S. cerevisiae deletion strains, locus YLR039C, strain RIC1, hits give low values 0.679 | S. cerevisiae deletion strains, locus YLR085C, strain ARP6, hits give low values 0.764 | S. cerevisiae deletion strains, locus YLR262C, strain YPT6, hits give low values 0.672

Cc1cccc(N=NC(C(=O)C(F)(F)F)=C(O)c2cccs2)c1
inactive: [8] 0.995 | [9] 0.985 | [10] 0.987 | [11] 0.993 | [12] 0.996 | [13] 0.986 | [14] 0.996 | [6] 0.988 | [15] 0.984 | [16] 0.978 | [17] 0.975 | [18] 0.99 | [19] 0.976 | [20] 0.992 | [21] 0.975 | [22] 0.979 | [23] 0.975 | [24] 0.988 | [25] 0.993 | [26] 0.99 | [27] 0.992 | [28] 0.983 | [29] 0.974 | [30] 0.927 | [31] 0.946 | [7] 0.876 | [32] 0.749 | [33] 1.07 | [34] 0.985 | [35] 0.988 | [36] 0.787 | [37] 0.944 | [38] 0.989 | [39] 0.984 | [40] 0.988 | [41] 1.07 | [42] 0.976 | [43] 0.976 | [44] 0.951 | [45] 0.991 | [46] 1.06 | [48] 0.983 | [49] 0.979 | [50] 0.973 | [51] 0.979 | [52] 0.984 | [53] 0.989 | [54] 0.988 | [55] 0.979 | [56] 0.99 | [57] 0.842 | [58] 0.986 | [59] 0.987 | [60] 0.984 | [61] 0.988 | [62] 0.989 | [63] 0.983 | [64] 0.999 | [65] 0.797 | [66] 0.984 | [67] 0.953 | [68] 0.948 | [69] 0.97 | [70] 0.99 | [72] 0.985 | [73] 0.98 | [74] 0.972 | [75] 0.995 | [76] 0.988
active: [47] 0.713 | [71] 0.777

CN(C)c1ccc(/C=C/c2ccc3ccccc3[n+]2C)cc1
inactive: [8] 0.966 | [9] 0.961 | [10] 0.974 | [11] 0.956 | [12] 0.959 | [13] 0.969 | [14] 0.976 | [6] 0.988 | [15] 0.965 | [16] 0.975 | [17] 0.817 | [18] 0.954 | [19] 0.965 | [20] 0.961 | [21] 0.83 | [22] 0.799 | [23] 0.801 | [24] 0.976 | [25] 0.978 | [26] 0.959 | [27] 0.87 | [28] 0.967 | [29] 0.798 | [30] 0.745 | [31] 0.775 | [33] 0.806 | [34] 0.64 | [35] 0.959 | [36] 0.666 | [37] 0.943 | [38] 0.733 | [39] 0.983 | [40] 0.928 | [41] 0.607 | [42] 0.899 | [43] 0.798 | [44] 0.815 | [45] 0.982 | [46] 0.823 | [48] 0.816 | [49] 0.672 | [50] 0.811 | [51] 0.978 | [52] 0.887 | [53] 0.976 | [54] 0.979 | [56] 0.977 | [57] 0.782 | [58] 0.962 | [59] 0.968 | [61] 0.984 | [62] 0.786 | [63] 0.69 | [64] 0.833 | [66] 0.965 | [67] 0.807 | [68] 0.833 | [69] 0.726 | [70] 0.966 | [72] 0.969 | [73] 0.977 | [74] 0.96 | [75] 0.97 | [76] 0.966
active: [7] 0.532 | [32] 0.49 | [47] 0.677 | [55] 0.61 | [60] 0.589 | [65] 0.548 | [71] 0.626
